# Test results taken from PubChem BioAssay AID1159580 (chemical genetic matrix, 2015).
# Several values for one entry are separate records, joined by “and”; a condition that tells them apart may be missing. Equal values may be shown once. Among all 5,500 compounds or so, about 2,000 (36%) were called active. Another 18% or so got no clear call; they are omitted. The list shows a part of the results. Values without a mark were called inactive. No stated cut-off is given here; in the data, active means normalized growth mostly below about 0.91 (no sharp cut-off); inconclusive means no clear call, values can overlap the other calls; inactive means mostly above about 0.92.
# Assay: chemical genetic growth profiling, strain panel (AID 1159580);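 further: tested at 20 µM; growth read once vehicle control cultures reached saturation at 30 °C; 1 = growth at the plate median or of vehicle wells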
# Conditions: S. cerevisiae deletion strains, growth OD
structure (smiles),measurement,setting,value
C[C@@H]1CC[C@H]2C(C)(C)C3CC12CC[C@@]3(C)O (stereo partly specified),normalized growth,"locus YAL021C, strain ccr4, stronger effect = lower value",0.942
same,normalized growth,"locus YAL026C, strain drs2, stronger effect = lower value",0.918
same,normalized growth,"locus YAL030W, strain snc1, stronger effect = lower value",0.884 (active)
same,normalized growth,"locus YBL061C, strain skt5, stronger effect = lower value",0.754 (active)
same,normalized growth,"locus YBR009C, strain hhf1, stronger effect = lower value",0.658 (active)
same,normalized growth,"locus YBR021W, strain FUR4, stronger effect = lower value",0.935
same,normalized growth,"locus YBR023C, strain chs3, stronger effect = lower value",0.7 (active)
same,normalized growth,"locus YBR171W, strain sec66, stronger effect = lower value",0.962
same,normalized growth,"locus YBR229C, strain ROT2, stronger effect = lower value",1.02
same,normalized growth,"locus YBR231C, strain swc5, stronger effect = lower value",0.862 (active)
same,normalized growth,"locus YBR279W, strain paf1, stronger effect = lower value",0.907 (active)
same,normalized growth,"locus YCL011C, strain gbp2, stronger effect = lower value",0.811 (active)
same,normalized growth,"locus YCL016C, strain dcc1, stronger effect = lower value",0.859 (active)
same,normalized growth,"locus YCL029C, strain bik1, stronger effect = lower value",1.01
same,normalized growth,"locus YCL061C, strain MRC1, stronger effect = lower value",0.952
same,normalized growth,"locus YCL069W, strain vba3, stronger effect = lower value",0.977
same,normalized growth,"locus YCR088W, strain abp1, stronger effect = lower value",0.976
same,normalized growth,"locus YDL005C, strain med2, stronger effect = lower value",0.848 (active)
same,normalized growth,"locus YDL035C, strain GPR1, stronger effect = lower value",0.979
same,normalized growth,"locus YDL040C, strain nat1, stronger effect = lower value",0.952
same,normalized growth,"locus YDL074C, strain BRE1, stronger effect = lower value",0.913
same,normalized growth,"locus YDL101C, strain DUN1, stronger effect = lower value",0.988
same,normalized growth,"locus YDL185W, strain tfp1, stronger effect = lower value",0.99
same,normalized growth,"locus YDL192W, strain arf1, stronger effect = lower value",0.872 (active)
same,normalized growth,"locus YDR001C, strain nth1, stronger effect = lower value",1.01
same,normalized growth,"locus YDR101C, strain arx1, stronger effect = lower value",0.939
same,normalized growth,"locus YDR137W, strain rgp1, stronger effect = lower value",0.67 (active)
same,normalized growth,"locus YDR150W, strain NUM1, stronger effect = lower value",1.02
same,normalized growth,"locus YDR159W, strain sac3, stronger effect = lower value",0.603 (active)
same,normalized growth,"locus YDR162C, strain NBP2, stronger effect = lower value",1
same,normalized growth,"locus YDR195W, strain ref2",0.318 (active)
same,normalized growth,"locus YDR297W, strain sur2, stronger effect = lower value",0.906 (active)
same,normalized growth,"locus YDR318W, strain mcm21, stronger effect = lower value",0.95
same,normalized growth,"locus YDR334W, strain swr1, stronger effect = lower value",1
same,normalized growth,"locus YDR335W, strain msn5, stronger effect = lower value",0.928
same,normalized growth,"locus YDR388W, stronger effect = lower value",0.969
same,normalized growth,"locus YDR392W, strain spt3, stronger effect = lower value",0.301 (active)
same,normalized growth,"locus YDR502C, strain sam2, stronger effect = lower value",0.924
same,normalized growth,"locus YEL003W, strain gim4, stronger effect = lower value",0.848 (active)
same,normalized growth,"locus YEL037C, strain rad23, stronger effect = lower value",0.973
same,normalized growth,"locus YEL061C, strain CIN8 (second series), stronger effect = lower value",0.875 (active)
same,normalized growth,"locus YEL061C, strain CIN8, stronger effect = lower value",0.917 (active)
same,normalized growth,"locus YER015W, strain faa2, stronger effect = lower value",0.86 (active)
same,normalized growth,"locus YER016W, strain bim1, stronger effect = lower value",0.904 (active)
same,normalized growth,"locus YER110C, stronger effect = lower value",0.984
same,normalized growth,"locus YER111C, strain swi4, stronger effect = lower value",0.77 (active)
same,normalized growth,"locus YER155C, strain BEM2 (second series), stronger effect = lower value",0.74 (active)
same,normalized growth,"locus YER155C, strain BEM2, stronger effect = lower value",0.876 (active)
same,normalized growth,"locus YER167W, strain BCK2, stronger effect = lower value",0.948
same,normalized growth,"locus YFR010W, strain ubp6, stronger effect = lower value",0.863 (active)
same,normalized growth,"locus YGL078C, strain dbp3, stronger effect = lower value",0.955
same,normalized growth,"locus YGL086W, strain mad1, stronger effect = lower value",0.911 (active)
same,normalized growth,"locus YGL167C, strain pmr1, stronger effect = lower value",1.01
same,normalized growth,"locus YGL173C, strain kem1, stronger effect = lower value",0.795 (active)
same,normalized growth,"locus YGL227W, strain vid30, stronger effect = lower value",0.969
same,normalized growth,"locus YGL240W, strain doc1, stronger effect = lower value",0.805 (active)
same,normalized growth,"locus YGL248W, strain PDE1, stronger effect = lower value",0.968
same,normalized growth,"locus YGL253W, strain hxk2, stronger effect = lower value",0.897 (active)
same,normalized growth,"locus YGR135W, strain pre9, stronger effect = lower value",0.922
same,normalized growth,"locus YGR252W, strain gcn5, stronger effect = lower value",0.97
same,normalized growth,"locus YHR013C, strain ard1, stronger effect = lower value",0.961
same,normalized growth,"locus YHR027C, strain rpn1, stronger effect = lower value",0.888 (active)
same,normalized growth,"locus YHR030C, strain SLT2, stronger effect = lower value",0.93 and 0.993
same,normalized growth,"locus YHR079C, strain IRE1 (second series), stronger effect = lower value",1.02
same,normalized growth,"locus YHR079C, strain IRE1, stronger effect = lower value",0.99
same,normalized growth,"locus YHR094C, strain hxt1, stronger effect = lower value",0.992
same,normalized growth,"locus YHR129C, strain ARP1, stronger effect = lower value",0.968
same,normalized growth,"locus YHR142W, strain chs7, stronger effect = lower value",0.605 (active)
same,normalized growth,"locus YHR200W, strain rpn10, stronger effect = lower value",0.941
same,normalized growth,"locus YIL066C, strain RNR3, stronger effect = lower value",0.937
same,normalized growth,"locus YIL073C, strain SPO22, stronger effect = lower value",0.974
same,normalized growth,"locus YIL125W, strain kgd1, stronger effect = lower value",0.959
same,normalized growth,"locus YIR030C, strain dcg1, stronger effect = lower value",0.987
same,normalized growth,"locus YJL092W, strain hpr5, stronger effect = lower value",0.968
same,normalized growth,"locus YJL095W, strain BCK1 (second series), stronger effect = lower value",0.699 (active)
same,normalized growth,"locus YJL095W, strain BCK1, stronger effect = lower value",0.927 and 1.01
same,normalized growth,"locus YJL115W, strain asf1, stronger effect = lower value",0.996
same,normalized growth,"locus YJL129C, strain trk1, stronger effect = lower value",0.859 (active)
same,normalized growth,"locus YJL134W, strain LCB3, stronger effect = lower value",1.01
same,normalized growth,"locus YJL154C, strain vps35, stronger effect = lower value",0.983
same,normalized growth,"locus YJL164C, strain tpk1, stronger effect = lower value",0.753 (active)
same,normalized growth,"locus YJL166W, strain qcr8, stronger effect = lower value",0.669 (active)
same,normalized growth,"locus YJL168C, strain set2, stronger effect = lower value",0.986
same,normalized growth,"locus YJL187C, strain SWE1 (second series), stronger effect = lower value",0.986
same,normalized growth,"locus YJL187C, strain SWE1, stronger effect = lower value",0.833 (active)
same,normalized growth,"locus YJR043C, strain POL32, stronger effect = lower value",0.97
